Screening data as filed in PubChem BioAssay.
Only some compounds are listed: those with a hit (about 4.7% of all), similar ones and a draw of the others.
Pemphigus Ab inh: human desmoglein-3 autoantibody binding inhibition; P32926; DSG3-coupled beads, scFv-anti-DSG3-GFP binding, flow cytometry; active compounds read low; binding (percent of control), % at 10 µM; hit rate 0.48% among 310,000; AID 588358;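 active = binding more than 3 SD below its plate's average and above zero; inconclusive = below that plate limit but binding exactly zero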;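 also: hits lower antibody fragment binding to DSG3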
Target sequence (P32926 whole entry, looked up, the tested form may be a part): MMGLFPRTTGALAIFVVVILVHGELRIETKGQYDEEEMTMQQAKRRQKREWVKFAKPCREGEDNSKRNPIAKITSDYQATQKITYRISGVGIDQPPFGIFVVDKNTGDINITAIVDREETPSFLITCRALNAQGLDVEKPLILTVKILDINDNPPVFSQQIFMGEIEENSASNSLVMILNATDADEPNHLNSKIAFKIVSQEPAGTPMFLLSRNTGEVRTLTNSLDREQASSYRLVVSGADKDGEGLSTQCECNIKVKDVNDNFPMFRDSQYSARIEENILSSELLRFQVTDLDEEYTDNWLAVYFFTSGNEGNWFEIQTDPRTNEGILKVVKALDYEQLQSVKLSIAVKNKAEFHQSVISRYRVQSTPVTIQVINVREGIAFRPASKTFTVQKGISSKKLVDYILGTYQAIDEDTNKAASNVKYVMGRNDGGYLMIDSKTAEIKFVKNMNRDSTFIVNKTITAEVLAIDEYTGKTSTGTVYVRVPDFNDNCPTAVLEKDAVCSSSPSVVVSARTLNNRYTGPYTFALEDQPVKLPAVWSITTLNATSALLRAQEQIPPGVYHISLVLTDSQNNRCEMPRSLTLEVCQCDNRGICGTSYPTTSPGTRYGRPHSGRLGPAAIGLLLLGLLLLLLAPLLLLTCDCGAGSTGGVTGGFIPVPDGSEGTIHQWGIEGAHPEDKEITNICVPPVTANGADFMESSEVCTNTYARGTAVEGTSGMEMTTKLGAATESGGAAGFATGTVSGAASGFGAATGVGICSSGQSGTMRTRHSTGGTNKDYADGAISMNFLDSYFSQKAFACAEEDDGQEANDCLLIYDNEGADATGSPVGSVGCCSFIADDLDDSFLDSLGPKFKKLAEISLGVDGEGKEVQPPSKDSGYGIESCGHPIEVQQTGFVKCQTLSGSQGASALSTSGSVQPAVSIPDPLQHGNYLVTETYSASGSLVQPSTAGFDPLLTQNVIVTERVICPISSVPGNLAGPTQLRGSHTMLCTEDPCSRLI
MPTP block: permeability transition pore inhibition; isolated mouse mitochondria, Ca2+ swelling absorbance, 30 min; hit rate 1.4% among 360,000; AID 602449; inhibition, % at 10 µM;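 active = inhibition of 50% or more, scaled per plate between neutral and stimulator controls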
KLK7 zymogen act: proKLK7 (human) activation, primary screen; P49862; purified proKLK7, EDANS-DABCYL substrate fluorescence; 100% is mature enzyme control, 0% vehicle; AID 652039; activation, % at 7 µM; hit rate 0.9% among 370,000;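 active = activation above the mean of all tested compounds plus 3 SD, computed per campaign excluding outliers beyond control limits, cut at about 13% in these data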
ADAM10 inh: inhibits human ADAM10. recombinant ADAM10, EDANS/DABCYL FRET peptide cleavage, 3 h. inhibition, % at 7 µM. hit rate 0.62% among 370,000;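 active = inhibition above a per-campaign cutoff equal to the mean of compounds falling between control-based bounds plus 3 SD, cut at about 20% in these data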
ADAM17 inh: inhibits human ADAM17; recombinant ADAM17, EDANS/DABCYL FRET peptide cleavage; inhibition, % at 6.95 µM; hit rate 0.83% among 370,000;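 active = inhibition above the mean of compounds lying between control limits plus 3 SD, set per campaign, cut at about 8.5% in these data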
rCAG RNA binder: r(CAG) repeat RNA binding; TO-PRO-1 dye displacement fluorescence; inhibition, % at 3 µM; hit rate 1.3% among 370,000;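 active = inhibition above the plate cutoff, the mean of all test compounds on that plate plus 3 SD, cut at about 35% in these data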;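 also: higher means more dye released from RNA so lower well fluorescence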
ADAM10 counter: inhibits human ADAM10 in ADAM17 exosite counter-screen; hit rate 47% among 2,900; recombinant ADAM10, EDANS/DABCYL FRET peptide cleavage, 3 h; shares compounds with ADAM17 inh; inhibition, % at 6.95 µM; AID 743256;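 active = mean inhibition over the triplicate runs exceeds the activity threshold set in the earlier primary screen, cut at about 20% in these data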
ADAM17 confirm: confirmation of inhibitors of human ADAM17; shares compounds with ADAM17 inh; inhibition, % at 6.95 µM; hit rate 65% among 2,900; recombinant ADAM17, EDANS/DABCYL QFRET peptide cleavage;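 active = mean inhibition across replicates above the hit cutoff set in the primary screen, cut at about 8.5% in these data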
Hits are given with their value.

How did Cc1cc(Cn2nnc(-c3ccc(Br)cc3)n2)cc(C)c1O do in these assays?
Pemphigus Ab inh: inactive; MPTP block: inactive; KLK7 zymogen act: inactive; ADAM10 inh: inactive; ADAM17 inh: 10.7; rCAG RNA binder: inactive; ADAM10 counter: inactive; ADAM17 confirm: inactive

What do the screens show for `COc1ccccc1Oc1coc2cc(OCC(N)=O)ccc2c1=O`?
Pemphigus Ab inh: inactive; MPTP block: inactive; KLK7 zymogen act: inactive; ADAM10 inh: inactive; ADAM17 inh: inactive; rCAG RNA binder: inactive

How did O=C(CSc1nc2ccc(NC(=O)c3ccccc3C(=O)O)cc2s1)Nc1ccc(F)c([N+](=O)[O-])c1 do in these assays?
Pemphigus Ab inh: inactive; MPTP block: inactive; KLK7 zymogen act: inactive; ADAM10 inh: inactive; ADAM17 inh: 9.3; rCAG RNA binder: inactive; ADAM10 counter: inactive; ADAM17 confirm: inactive

What do the screens show for `Cc1cccc(NS(=O)(=O)c2cccc(C(=O)N3CCC3)c2)c1`?
Pemphigus Ab inh: inactive; MPTP block: inactive; KLK7 zymogen act: inactive; ADAM10 inh: inactive; ADAM17 inh: inactive; rCAG RNA binder: inactive

Results for ON=C(c1ccccc1)c1ccc2c3c(cccc13)CC2 ?
Pemphigus Ab inh: inactive; MPTP block: inactive; KLK7 zymogen act: inactive; ADAM10 inh: inactive; ADAM17 inh: 12; rCAG RNA binder: inactive; ADAM10 counter: 20; ADAM17 confirm: 9.0

Results for O=S(Cc1ccc(Br)cc1)Cc1nnc(SCc2c(F)cccc2Cl)n1-c1ccccc1 (stereo not given) ?
MPTP block: inactive; KLK7 zymogen act: inactive; ADAM10 inh: inactive; ADAM17 inh: inactive; rCAG RNA binder: inactive

What do the screens show for `Cc1cc(C)cc(C(=O)NCC(=O)OCC(=O)N2CCN(S(=O)(=O)c3ccc4ccccc4c3)CC2)c1`?
Pemphigus Ab inh: inactive; MPTP block: inactive; KLK7 zymogen act: inactive; ADAM10 inh: inactive; ADAM17 inh: 10; rCAG RNA binder: inactive; ADAM10 counter: 26; ADAM17 confirm: 12

Results for Cc1oc2c(C)c(O)ccc2c(=O)c1-c1nncn1-c1ccccc1 ?
Pemphigus Ab inh: inactive; MPTP block: inactive; KLK7 zymogen act: inactive; ADAM10 inh: inactive; ADAM17 inh: inactive; rCAG RNA binder: inactive

Results for Cn1c2ccccc2c2cc(/C=N/NC(=O)c3ccc(O)cc3O)ccc21 ?
Pemphigus Ab inh: inactive; MPTP block: inactive

Results for CN1C(C(=O)Nc2cccc(O)c2)=CC(c2cccs2)=NS1(=O)=O ?
Pemphigus Ab inh: inactive; MPTP block: inactive; KLK7 zymogen act: inactive; ADAM10 inh: inactive; ADAM17 inh: 9.7; rCAG RNA binder: inactive; ADAM10 counter: inactive; ADAM17 confirm: inactive

Results for CCN(CC)C(=O)C1=C(C)N(Cc2ccc(C(C)(C)C)cc2)C(=O)C(CC(=O)NC(c2ccccc2)c2ccccc2)C1 (stereo not given) ?
Pemphigus Ab inh: inactive; MPTP block: inactive; KLK7 zymogen act: inactive; ADAM10 inh: inactive; ADAM17 inh: 9.3; rCAG RNA binder: inactive; ADAM10 counter: 26.5; ADAM17 confirm: 13.2

Results for Cc1ccc(OCC(=O)Nc2cccc(S(=O)(=O)NC3=NCCCCC3)c2)cc1C ?
MPTP block: inactive; KLK7 zymogen act: inactive; ADAM10 inh: inactive; ADAM17 inh: inactive; rCAG RNA binder: inactive

How did O=C(Cc1coc2cc(O)ccc12)NNC(=O)c1cccs1 do in these assays?
Pemphigus Ab inh: inactive; MPTP block: inactive; KLK7 zymogen act: inactive; ADAM10 inh: inactive; ADAM17 inh: inactive; rCAG RNA binder: inactive

Results for O=C(CCn1c(=S)oc2ccccc21)N1CCCCC1 ?
Pemphigus Ab inh: inactive; MPTP block: inactive; KLK7 zymogen act: inactive; ADAM10 inh: inactive; ADAM17 inh: inactive; rCAG RNA binder: inactive

What do the screens show for `Cc1ccc(CC2(c3ccccc3)NC(=O)NC2=O)cc1` (stereo not given)?
Pemphigus Ab inh: inactive; MPTP block: inactive; KLK7 zymogen act: inactive; ADAM10 inh: inactive; ADAM17 inh: 18.1; rCAG RNA binder: inactive; ADAM10 counter: inactive; ADAM17 confirm: 17.9
